{"source": "the supplement of paper PMC10981050", "note": "Structures can show the parent of a compound that is named as a salt.", "data": [{"tested_on": "MOLM14", "test": "cell viability relative to vehicle control; higher = less cytotoxic", "conditions": "10 µM; SRSF2 genotype: SRSF2 wt/wt", "outline": "(§1)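 CRISPR-edited SRSF2 P95 mutant and isogenic wild-type clones of four leukaemia lines were screened against Selleck bioactive, kinase and epigenetic probe libraries, with identity-inconsistent compounds removed. Compounds were acoustically dispensed into 384-well plates at a single 10 µM dose, with 2000 cells in 50 µL medium per well. After 48 h, supernatant was removed and CellTiter-Glo luminescence was read. Viability was expressed as percent of the on-plate DMSO vehicle control, analysed in Genedata Screener.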", "units": {"cell viability": "%"}, "values": [{"smiles": "CCC(=O)OCC(=O)[C@@]1(OC(=O)CC)[C@@H](C)C[C@H]2[C@@H]3CCC4=CC(=O)C=C[C@]4(C)[C@@]3(F)[C@@H](O)C[C@@]21C", "note": "[Betamethasone Dipropionate (Diprolene)]", "cell viability": 96}, {"smiles": "O=C(O)c1cc(I)ccc1NC(=O)[C@H](Cc1ccccc1)NCc1ccccc1", "cell viability": 101}, {"smiles": "C=CC(=O)N1CC[C@@H](Oc2nc(Nc3ccc(N4CCC(N5CCN(C)CC5)CC4)cc3)c(C(N)=O)nc2CC)C1", "note": "[ASP8273 (Naquotinib)]", "cell viability": 10.5}, {"smiles": "O=c1c(-c2ccc(O)cc2)coc2c([C@@H]3O[C@H](CO)[C@@H](O)[C@H](O)[C@H]3O)c(O)ccc12", "note": "[Puerarin (Kakonein)]", "cell viability": 102}, {"smiles": "COc1ccc(-n2nc(C(N)=O)c3c2C(=O)N(c2ccc(N4CCCCC4=O)cc2)CC3)cc1", "note": "[Apixaban]", "cell viability": 105}]}, {"tested_on": "OCI-AML2", "test": "cell viability relative to vehicle control; higher = less cytotoxic", "conditions": "10 µM; SRSF2 genotype: P95H/wt", "outline": "as §1", "units": {"cell viability": "%"}, "values": [{"smiles": "Cc1csc(-c2nnc(Nc3ccc(Oc4ncccc4-c4ccnc(N)n4)cc3)c3ccccc23)c1", "cell viability": 38.5}, {"smiles": "CN1CCC(c2c(O)cc(O)c3c(=O)cc(-c4ccccc4Cl)oc23)C(O)C1", "note": "(stereo not given) [Flavopiridol (Alvocidib) HCl]", "cell viability": 5.83}, {"smiles": "Cc1ccc(C(C)C)c(O)c1", "note": "[Thymol]", "cell viability": 98.3}, {"smiles": "CN1CCN(c2ccc(Nc3cc(-c4cccc(-n5ccc6cc(C7CC7)cc(F)c6c5=O)c4CO)cn(C)c3=O)nc2)CC1", "cell viability": 2.87}, {"smiles": "NS(N)(=O)=O", "note": "[Sulfamide]", "cell viability": 98.4}, {"smiles": "COc1ccc(Oc2cc(C)c(-c3csc(NC(=O)c4ccncc4)n3)c(C)c2)cc1", "cell viability": 47.8}, {"smiles": "Cc1c(O)c(=O)ccn1C", "note": "[Deferiprone]", "cell viability": 90.5}, {"smiles": "CCCCCCNC(=O)n1cc(F)c(=O)[nH]c1=O", "note": "[Carmofur]", "cell viability": 57.9}, {"smiles": "C[C@@H]1COCCN1c1cc(C2([S@](C)(=N)=O)CC2)nc(-c2cc[nH]c3nccc2-3)n1", "cell viability": 10.6}, {"smiles": "Cc1nc(Nc2cnn(C3CCNCC3)c2)nc2c1N(C)C(=O)c1cc3ccccc3cc1N2C", "cell viability": 19.2}, {"smiles": "CCCOc1ccc2[nH]c(NC(=O)OC)nc2c1", "note": "[Oxibendazole]", "cell viability": 4.68}, {"smiles": "COC1=CC(=O)c2ccccc2C1=O", "note": "[2-Methoxy-1,4-naphthoquinone]", "cell viability": 36.9}, {"smiles": "CC(=O)c1ccc2c(c1)c1cc(C(C)=O)ccc1n2CCNC(C)C", "cell viability": 4.6}, {"smiles": "CC(C(=O)O)c1ccc2c(c1)CC(=O)c1ccccc1S2", "note": "(stereo not given) [Zaltoprofen]", "cell viability": 94.4}, {"smiles": "CC(C)Oc1ccc(C(=O)N[C@H](CNC(=O)CN(C)C)Cc2ccc(-c3cn4cccc([C@H](C)O)c4n3)cc2)cc1Cl", "cell viability": 12.4}, {"smiles": "NC(=O)c1cccc2cn(-c3ccc([C@@H]4CCCNC4)cc3)nc12", "note": "[MK-4827(Niraparib) tosylate]", "cell viability": 41.8}, {"smiles": "O=C(O)Cc1ccccc1Nc1c(Cl)cccc1Cl", "note": "[Diclofenac Sodium]", "cell viability": 91.1}, {"smiles": "C#CC1(O)CC[C@H]2[C@@H]3CCC4=CC(=O)CC[C@@H]4[C@H]3CC[C@@]21CC", "note": "(stereo not given in full) [Norgestrel]", "cell viability": 122}, {"smiles": "COC(=O)C1=C(C)NC(C)=C(C(=O)OCCN2CCN(C(c3ccccc3)c3ccccc3)CC2)C1c1cccc([N+](=O)[O-])c1", "note": "(stereo not given) [Manidipine (Manyper)]", "cell viability": 29.8}, {"smiles": "CN(C)N(C)C(=O)[C@@]1(Cc2ccccc2)CCCN(C(=O)[C@@H](Cc2c[nH]c3ccccc23)NC(=O)C(C)(C)N)C1", "note": "[Anamorelin]", "cell viability": 69.2}, {"smiles": "O=C(O)CCCCC(CCSCc1ccccc1)SCc1ccccc1", "note": "(stereo not given)", "cell viability": 94.6}, {"smiles": "COc1ccc(C(=O)C(=O)c2ccc(OC)cc2)cc1", "cell viability": 94.5}, {"smiles": "CNC(=O)c1cc(Oc2ccc(NC(=O)Nc3ccc(Cl)c(C(F)(F)F)c3)cc2)ccn1", "note": "[Sorafenib Tosylate]", "cell viability": 9.8}, {"smiles": "C[C@@H](O)[C@H]1C(=O)N2C(C(=O)O)=C(S[C@@H]3CN[C@H](C(=O)N(C)C)C3)[C@H](C)[C@H]12", "note": "[Meropenem]", "cell viability": 111}, {"smiles": "COC(=O)C1=C(C)NC(C)=C(C(=O)OCC(C)C)C1c1ccccc1[N+](=O)[O-]", "note": "(stereo not given) [Nisoldipine]", "cell viability": 41.2}, {"smiles": "COc1cccc(/C=N/N(C(=O)C(F)(F)F)c2ccc(C)cc2C)c1", "cell viability": 101}, {"smiles": "CN(CC(=O)N(Cc1ccc(C2CCCCC2)cc1)c1ccc(C(=O)O)cc1)S(=O)(=O)c1c(F)c(F)c(F)c(F)c1F", "cell viability": 0.12}, {"smiles": "C=CC(=O)Nc1cccc(Oc2nc(Nc3ccc(N4CCN(C)CC4)cc3)ncc2Cl)c1", "cell viability": 0.39}, {"smiles": "CO[C@@]12[C@H](COC(N)=O)C3=C(C(=O)C(C)=C(N)C3=O)N1C[C@@H]1N[C@@H]12", "note": "[Mitomycin C]", "cell viability": 0.41}, {"smiles": "Clc1cccc(-c2nnnn2Cc2cccnc2)c1Cl", "cell viability": 108}, {"smiles": "Cc1cccc(Nc2ccncc2S(=O)(=O)NC(=O)NC(C)C)c1", "note": "[Torsemide (Demadex)]", "cell viability": 103}, {"smiles": "O=c1cc(-c2ccc(O)cc2)oc2cc(O)c([C@@H]3O[C@H](CO)[C@@H](O)[C@H](O)[C@H]3O)c(O)c12", "note": "[Isovitexin]", "cell viability": 99.7}, {"smiles": "C=C1[C@@H]2CC[C@@H](C2)C1(C)C", "note": "[Camphene]", "cell viability": 98.5}, {"smiles": "CN(C)c1cccc(-c2c3c(=O)n(-c4ccccc4Cl)[nH]c3cc(=O)n2C)c1", "cell viability": 101}, {"smiles": "CO[C@H]1C[C@@H]2CC[C@@H](C)[C@@](O)(O2)C(=O)C(=O)N2CCCC[C@H]2C(=O)O[C@H]([C@H](C)C[C@@H]2CC[C@H](n3cnnn3)[C@H](OC)C2)CC(=O)[C@H](C)/C=C(\\C)[C@@H](O)[C@@H](OC)C(=O)[C@H](C)C[C@H](C)/C=C/C=C/C=C/1C", "note": "[Zotarolimus (ABT-578)]", "cell viability": 64.2}, {"smiles": "CCC(=O)OCC(=O)[C@@]1(OC(=O)CC)[C@@H](C)C[C@H]2[C@@H]3CCC4=CC(=O)C=C[C@]4(C)[C@@]3(F)[C@@H](O)C[C@@]21C", "note": "[Betamethasone Dipropionate (Diprolene)]", "cell viability": 113}, {"smiles": "O=C(O)c1cc(I)ccc1NC(=O)[C@H](Cc1ccccc1)NCc1ccccc1", "cell viability": 110}, {"smiles": "C=CC(=O)N1CC[C@@H](Oc2nc(Nc3ccc(N4CCC(N5CCN(C)CC5)CC4)cc3)c(C(N)=O)nc2CC)C1", "note": "[ASP8273 (Naquotinib)]", "cell viability": 20.4}, {"smiles": "O=c1c(-c2ccc(O)cc2)coc2c([C@@H]3O[C@H](CO)[C@@H](O)[C@H](O)[C@H]3O)c(O)ccc12", "note": "[Puerarin (Kakonein)]", "cell viability": 96.4}, {"smiles": "COc1ccc(-n2nc(C(N)=O)c3c2C(=O)N(c2ccc(N4CCCCC4=O)cc2)CC3)cc1", "note": "[Apixaban]", "cell viability": 98}]}]}
